Test results published in article PMC5540273 (PLoS ONE, 2017).

Tests used:
Settings in all cases: concentration: 1 μM,replicates: in singlicate; n = 1
BMX = test system: BMX
BRAF = test system: BRAF
BRK = test system: T1, BRK
T1 construct: gene PTK6

BRSK1 = test system: BRSK1
BRSK2 = test system: BRSK2
BTK = test system: BTK
BUB1 = test system: BUB1
CAMK1B = test system: CAMK1B
CAMK1D = test system: CAMK1D
CAMK1G = test system: CAMK1G
CAMK1 = test system: CAMK1
CAMK2A = test system: CAMK2A
CAMK2B = test system: CAMK2B
CAMK2D = test system: CAMK2D
CAMK2G = test system: CAMK2G
CAMK4 = test system: CAMK4
CAMKK1 = test system: CAMKK1
CAMKK2 = test system: CAMKK2
CASK = test system: CASK
CDC2L1 = test system: T2, CDC2L1
T2 construct: gene CDK11B
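Also: KINOMEscan kinase panel screen.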

SMILES | %Inh (BMX) | %Inh (BRAF) | %Inh (BRK) | %Inh (BRSK1) | %Inh (BRSK2) | %Inh (BTK) | %Inh (BUB1) | %Inh (CAMK1B) | %Inh (CAMK1D) | %Inh (CAMK1G) | %Inh (CAMK1) | %Inh (CAMK2A) | %Inh (CAMK2B) | %Inh (CAMK2D) | %Inh (CAMK2G) | %Inh (CAMK4) | %Inh (CAMKK1) | %Inh (CAMKK2) | %Inh (CASK) | %Inh (CDC2L1)
Cl.Nc1n[nH]c2cc(-c3ccccn3)ccc12 [GSK2189892] | 12% | 0% | 32% | 0% | 0% | 0% | 0% | 0% | 25% | 0% | 23% | 0% | 0% | 2% | 24% | 0% | 0% | 9% | 0% | 1%
CN(c1ccccc1CNc1nc(Nc2ccc3c(c2)CC(=O)N3)ncc1C(F)(F)F)S(C)(=O)=O | 39% | 0% | 0% | 14% | 36% | 0% | 0% | 0% | 0% | 0% | 0% | 22% | 18% | 0% | 59% | 0% | 58% | 64% | 0% | 0%
CN1CCN(CCCNc2nccc(-c3c(-c4ccc(F)cc4)nn4cc(C(N)=O)ccc34)n2)CC1 [GW622475] | 20% | 49% | 6% | 9% | 29% | 0% | 25% | 0% | 21% | 21% | 31% | 0% | 0% | 21% | 37% | 0% | 11% | 30% | 3% | 6%
CCCC(=O)Nc1n[nH]c2ncccc12 [SB-601436] | 28% | 7% | 0% | 0% | 0% | 0% | 0% | 0% | 3% | 0% | 0% | 13% | 0% | 0% | 0% | 0% | 0% | 0% | 0% | 0%
O=C(NCC1CC1)c1ccc(-c2cc(C(=O)NC3CC3)ccc2F)cc1 [GW810445] | 0% | 0% | 0% | 0% | 0% | 0% | 22% | 21% | 0% | 0% | 0% | 0% | 0% | 0% | 0% | 0% | 0% | 0% | 41% | 0%
O=C(NOCC1CC1)c1cc(Br)c(F)c(F)c1Nc1ccc(I)cc1Cl | 0% | 0% | 0% | 0% | 0% | 0% | 0% | 0% | 0% | 0% | 0% | 0% | 0% | 0% | 0% | 0% | 0% | 0% | 0% | 0%
c1ccc(Oc2ccc(Nc3ccnc4ccc(-c5ccccn5)cc34)cc2)cc1 [GW407034] | 44% | 13% | 81% | 12% | 0% | 61% | 12% | 5% | 0% | 5% | 1% | 0% | 0% | 7% | 16% | 0% | 0% | 9% | 8% | 0%
COC(=O)c1cccc(NC(=O)NC2CCN(c3ccnc(Nc4cc(OC)c(OC)c(OC)c4)n3)C2)c1 (centres unmarked) [GSK1379767] | 30% | 0% | 8% | 0% | 0% | 37% | 48% | 38% | 14% | 0% | 35% | 0% | 0% | 0% | 26% | 0% | 13% | 19% | 2% | 0%
COc1cccc(C2=C(Nc3cccc(Cl)c3)C(=O)NC2=O)c1 [SB-341556] | 24% | 0% | 19% | 11% | 2% | 0% | 23% | 29% | 36% | 0% | 1% | 22% | 0% | 14% | 27% | 0% | 3% | 4% | 43% | 0%
CCN1CCN(CCCC(=O)Nc2n[nH]c3nc(-c4ccc(O)cc4)c(Br)cc23)CC1 [SB-731579] | 0% | 81% | 0% | 50% | 54% | 0% | 5% | 65% | 17% | 0% | 0% | 0% | 0% | 0% | 0% | 10% | 0% | 0% | 0% | 0%
